Results: PubChem BioAssay AID493200 (National Center for Advancing Translational Sciences (NCATS), 2011)
Inconclusive results are not listed. A call without a number means that no potency is given here. Calls of active or inactive are those of the source. The call rests on the fitted dose curve; in most records, active means well fitted activation curve with a large enough effect; inconclusive means small, poorly fitted or top-dose-only effect; inactive means no such curve, though single readings can be large or run the other way.

Test: qHTS Assay for Rab9 Promoter Activators: Initial hit validation from the primary screen
Settings: Huh7 Rab9 promoter luciferase reporter, 24 h; series mostly up to 46.1 µM
Method in brief: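 Huh7 cells stably carrying a Rab9 promoter–luciferase construct, plated in reduced-serum medium with 10% FBS, rested 2 h, then exposed to compounds in DMSO for 24 h at 37C. Luminescence read 10 min after adding Amplite luciferase reagent.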
Potency means the concentration at half of the fitted maximal effect.

SMILES | Potency
Cc1[nH]n(-c2cccc3ccccc23)c(=O)c1/C=N/c1sc2c(c1C#N)CCC2 | inactive
Cc1ccc(NC(=O)c2cccc(N3C(=O)CCC3=O)c2)nc1 | inactive
O=C(C1COc2ccccc2O1)N1CCN(S(=O)(=O)c2ccccc2)CC1 (configuration not stated) | inactive
CCCN(CCC)CCCNC(=O)c1cc2cc3ccc(Cl)cc3nc2o1 | inactive
O=C(C[N+]1(CC#Cc2ccccc2)CCCCC1)c1ccccc1 | inactive
CC(=O)NC(CCCN1C(=O)c2ccccc2C1=O)c1nnn(C)n1 (configuration not stated) | inactive
O=C(CSc1nnc(-c2ccccc2)o1)Nc1ccccc1F | 0.112 µM (active)
Cc1noc(/C=C/N(C)C)c1S(=O)(=O)N1CCCC(C(=O)N2CCCCC2)C1 (configuration not stated) | inactive
CCN(C(=O)COC(=O)c1ccc(C=O)cc1)c1c(N)n(Cc2ccccc2)c(=O)[nH]c1=O | inactive
COc1ccc(NC(=O)CCCN2C(=O)C(c3ccccc3)Oc3cccnc32)cc1OC (configuration not stated) | inactive
COc1cccc(C2Nc3ccccc3NC3=C2C(=O)CC(C)(C)C3)c1 (configuration not stated) | inactive
Cc1ccc(S(=O)(=O)/N=C2\C=C(Nc3cccc(C(=O)O)c3)C(=O)c3ccccc32)cc1 | inactive
O=CN1CCN(C(=O)c2ccccc2Cl)CC1 | inactive
NC(=O)C(=O)NN=C1C2CC3CC(C2)CC1C3 | inactive
Nc1ccc(C(=O)Nc2ccccc2N)cc1 | 15.8 µM (active)
Cc1nc(-c2ccccn2)sc1C(=O)Nc1ccc(F)cc1F | 9.96 µM (active)

SMILES | Potency
CCOCC(=O)Nc1c(C(=O)Nc2ccc3c(c2)OCCO3)oc2ccccc12 | 0.628 µM (active)
CCN(Cc1nc2cc(Cl)ccc2c(=O)[nH]1)C(=O)C1CC(=O)N(c2cccc3ccccc23)C1 (configuration not stated) | inactive
O=C(NCCSCc1c(F)cccc1Cl)c1ccc(CN2CCOCC2)cc1 | inactive
S=C1NCN(CCc2ccccc2)CN1Cc1ccccc1 | inactive
Cc1ccc(CNC(=O)Nc2ccc(C)cc2)cc1 | 19.9 µM (active)
COc1ccccc1OCCCC(=O)NCc1ccco1 | inactive
O=C(CCS(=O)(=O)c1ccccc1)Nc1ccc(-c2nc3ccccc3s2)cc1 | 0.223 µM (active)
O=C(CCCN1C(=O)C(c2ccccc2)Oc2cccnc21)Nc1ccccc1Cl (configuration not stated) | inactive
COc1ccccc1N(C(=O)c1snc(C(N)=O)c1N)C(C(=O)NC1CCCCC1)c1cccc(OC)c1OC (configuration not stated) | inactive
CCC(C)(C)NC(=O)C(c1ccc(OC)cc1)N(Cc1cccs1)C(=O)CCC(=O)Nc1cc(C)on1 (configuration not stated) | inactive
CCCOP(=O)(c1ccc(N(C)C)cc1)C(O)c1cccnc1 (configuration not stated) | inactive
CCOC(=O)c1cc2sccc2n1CC(=O)N1CCCc2ccccc21 | inactive
CCCCn1c(CCNC(=O)c2cccs2)nc2ccccc21 | inactive
O=C(NCCc1ccccc1)c1cc2ncc(Br)cn2n1 | 25 µM (active)
COc1ccc([N+](=O)[O-])cc1COc1ccc2c(-c3ccccc3)cc(=O)oc2c1 | inactive
Cc1ccc(C(=O)Nc2ccc(N3CCN(C)CC3)nc2)cc1 | 25 µM (active)
